Results on 58 compounds are retold here after PubChem BioAssay AID1671202 (University of Kansas High Throughput Screening Laboratory, 2021).

Each structure is given as a SMILES string. “And” between values parts separate entries of the source, which are not always exact repeats. Equal entries are not always repeated. The campaign covered roughly 190,000 compounds. About 6,900 (3.6%) were called active. No stated cut-off is given here; in the data, active means inhibition above about 50%; inactive means the rest. The sample as a whole holds a higher share of actives than the screen did.

The target in this test is Huntingtin (Homo sapiens) (UniProt P42858). The test can be described thus: mutant huntingtin-calmodulin interaction inhibitors – biochemical, AlphaScreen, primary screen (AID 1671202).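 Further: 0% = both proteins with DMSO and 100% = one protein alone.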 The note with it: AlphaScreen His-mHTT/GST-CaM binding, luminescence; at 15 µM, hits give high values. On the technique in general: In Alpha technology, singlet oxygen from a donor bead excites a nearby acceptor bead.
Sequence of Huntingtin (Homo sapiens) (P42858 whole entry, looked up, stated change not applied): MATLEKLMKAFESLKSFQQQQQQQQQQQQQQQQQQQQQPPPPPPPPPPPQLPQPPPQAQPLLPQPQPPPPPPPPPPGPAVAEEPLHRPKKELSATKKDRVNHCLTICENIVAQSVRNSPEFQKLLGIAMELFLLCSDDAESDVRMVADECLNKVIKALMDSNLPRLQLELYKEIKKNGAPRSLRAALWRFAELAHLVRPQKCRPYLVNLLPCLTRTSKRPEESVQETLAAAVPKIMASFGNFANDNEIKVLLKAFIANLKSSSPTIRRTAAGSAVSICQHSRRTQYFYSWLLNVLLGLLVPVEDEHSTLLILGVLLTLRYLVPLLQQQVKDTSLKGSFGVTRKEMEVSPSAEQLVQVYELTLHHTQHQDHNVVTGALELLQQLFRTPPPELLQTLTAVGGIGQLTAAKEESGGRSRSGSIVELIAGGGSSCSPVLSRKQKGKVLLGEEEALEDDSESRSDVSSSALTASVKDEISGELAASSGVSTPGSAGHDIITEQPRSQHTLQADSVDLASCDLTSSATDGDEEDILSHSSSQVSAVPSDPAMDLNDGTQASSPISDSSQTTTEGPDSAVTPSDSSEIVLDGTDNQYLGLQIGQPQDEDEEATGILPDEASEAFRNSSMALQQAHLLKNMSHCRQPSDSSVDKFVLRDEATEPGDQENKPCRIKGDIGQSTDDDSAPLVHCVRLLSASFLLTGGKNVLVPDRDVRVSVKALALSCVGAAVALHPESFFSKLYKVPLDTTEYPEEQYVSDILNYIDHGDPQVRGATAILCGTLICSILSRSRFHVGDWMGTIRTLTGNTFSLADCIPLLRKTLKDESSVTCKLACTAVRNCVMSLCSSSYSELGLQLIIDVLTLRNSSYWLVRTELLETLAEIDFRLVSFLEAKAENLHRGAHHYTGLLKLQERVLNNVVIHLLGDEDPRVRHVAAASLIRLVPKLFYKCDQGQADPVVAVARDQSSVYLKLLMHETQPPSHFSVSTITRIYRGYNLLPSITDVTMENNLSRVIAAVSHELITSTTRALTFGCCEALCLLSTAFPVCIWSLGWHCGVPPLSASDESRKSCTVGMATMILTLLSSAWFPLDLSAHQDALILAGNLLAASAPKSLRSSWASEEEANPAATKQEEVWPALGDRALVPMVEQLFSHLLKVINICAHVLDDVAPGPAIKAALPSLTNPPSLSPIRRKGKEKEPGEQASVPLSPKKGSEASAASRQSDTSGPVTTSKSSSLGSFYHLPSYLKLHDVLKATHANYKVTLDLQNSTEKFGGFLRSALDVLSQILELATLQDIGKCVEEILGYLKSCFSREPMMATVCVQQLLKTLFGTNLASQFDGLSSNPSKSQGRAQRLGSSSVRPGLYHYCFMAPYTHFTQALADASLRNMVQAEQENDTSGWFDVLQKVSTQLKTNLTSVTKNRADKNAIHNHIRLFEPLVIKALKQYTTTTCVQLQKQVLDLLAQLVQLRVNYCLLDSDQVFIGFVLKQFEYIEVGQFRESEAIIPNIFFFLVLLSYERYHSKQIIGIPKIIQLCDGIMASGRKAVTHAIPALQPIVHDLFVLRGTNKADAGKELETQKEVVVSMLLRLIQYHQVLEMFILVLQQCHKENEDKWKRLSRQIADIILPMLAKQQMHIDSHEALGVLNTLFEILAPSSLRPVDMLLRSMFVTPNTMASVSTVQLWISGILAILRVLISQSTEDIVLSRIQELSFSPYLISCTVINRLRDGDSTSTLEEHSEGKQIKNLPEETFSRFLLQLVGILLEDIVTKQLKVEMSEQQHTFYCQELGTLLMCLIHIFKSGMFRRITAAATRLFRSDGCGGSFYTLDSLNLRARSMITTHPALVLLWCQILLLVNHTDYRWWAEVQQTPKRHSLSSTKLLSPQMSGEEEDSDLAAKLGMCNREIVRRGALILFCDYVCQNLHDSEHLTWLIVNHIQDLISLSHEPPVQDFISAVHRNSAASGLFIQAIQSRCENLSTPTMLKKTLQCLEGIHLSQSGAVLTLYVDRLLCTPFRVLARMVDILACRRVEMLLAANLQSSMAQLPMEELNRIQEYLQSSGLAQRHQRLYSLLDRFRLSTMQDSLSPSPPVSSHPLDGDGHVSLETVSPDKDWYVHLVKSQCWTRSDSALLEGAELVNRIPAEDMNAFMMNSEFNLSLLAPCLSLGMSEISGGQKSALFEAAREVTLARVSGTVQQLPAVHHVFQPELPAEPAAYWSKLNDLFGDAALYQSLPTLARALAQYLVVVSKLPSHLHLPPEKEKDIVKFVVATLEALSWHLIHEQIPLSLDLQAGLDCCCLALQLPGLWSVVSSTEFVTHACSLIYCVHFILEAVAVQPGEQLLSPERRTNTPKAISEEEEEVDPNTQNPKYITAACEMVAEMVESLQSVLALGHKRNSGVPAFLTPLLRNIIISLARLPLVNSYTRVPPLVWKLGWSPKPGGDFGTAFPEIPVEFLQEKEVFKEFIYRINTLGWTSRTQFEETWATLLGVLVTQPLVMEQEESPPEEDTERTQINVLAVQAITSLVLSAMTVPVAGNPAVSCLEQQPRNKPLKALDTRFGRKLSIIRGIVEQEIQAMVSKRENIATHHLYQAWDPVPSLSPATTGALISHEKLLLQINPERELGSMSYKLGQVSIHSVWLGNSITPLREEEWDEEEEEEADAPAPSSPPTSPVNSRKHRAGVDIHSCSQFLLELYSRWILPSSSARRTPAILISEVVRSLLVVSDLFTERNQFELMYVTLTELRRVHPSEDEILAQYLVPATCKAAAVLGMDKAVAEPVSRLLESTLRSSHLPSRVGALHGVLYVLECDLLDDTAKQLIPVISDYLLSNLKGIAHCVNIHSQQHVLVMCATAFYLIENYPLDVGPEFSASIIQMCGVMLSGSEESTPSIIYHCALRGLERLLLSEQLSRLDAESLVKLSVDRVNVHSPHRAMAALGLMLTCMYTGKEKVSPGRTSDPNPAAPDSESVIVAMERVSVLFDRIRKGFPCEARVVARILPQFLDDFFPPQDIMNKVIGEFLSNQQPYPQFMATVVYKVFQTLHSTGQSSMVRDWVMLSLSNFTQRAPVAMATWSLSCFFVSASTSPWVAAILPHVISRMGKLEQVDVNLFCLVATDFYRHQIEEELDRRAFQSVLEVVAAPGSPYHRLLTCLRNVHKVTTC
As to `Cc1ccc2c(c1)C(=O)NC1(CCN(C(=O)c3ccc(C(F)(F)F)cc3)CC1)N2C`, the inhibition was 4.4% (inactive).

As to `C[C@H]1[C@H](NC(=O)c2cccc(N(C)C)c2)CC[C@@]23CCCN2C(=O)CCC[C@@H]13`, the inhibition is -15.6% (inactive).

As to `CC(C(=O)Nc1ccc(Cl)c(C(F)(F)F)c1)N1C(=O)c2ccccc2C1=O` (stereo not drawn), the inhibition is 24% (inactive).

Turning to `O=C(COc1coc(CN2CCc3ccccc32)cc1=O)NCc1ccco1`, the inhibition was 19.5% (inactive).

As for `O=S1(=O)CC(N2CCN(Cc3ccccc3F)CC2)CN1Cc1cn(Cc2cccc(C(F)(F)F)c2)nn1` (stereo not drawn), the inhibition was 6.8% (inactive).

Regarding `CN(C)c1ccc(C(=O)N2N=C(c3ccc(Br)cc3)CC2(O)C(F)(F)F)cc1` (stereo not drawn), the inhibition is 13% (inactive).

In the case of `CCn1cnnc1C1CCCCN1C(=O)c1cnccn1` (stereo not drawn), the inhibition is 0.74% (inactive).

With `Cc1cccc(-c2cc(C3CCN(S(=O)(=O)c4cccc(C#N)c4)CC3)[nH]n2)c1`, the inhibition was 7.83% (inactive).

For `O=C(NCCC1CCN(C(=O)c2ccc(F)cc2)CC1)c1ccc(F)cc1`, the inhibition is -1.87% (inactive).

Take `O=[N+]([O-])c1ccc2c(c1)C1C=CCC1C(c1cccc(Br)c1)N2` (stereo not drawn): the inhibition was 72% (active).

As for `CSc1ccc(C2C=C(c3ccc(Cl)s3)Nc3ncnn32)cc1` (stereo not drawn), the inhibition was 21% (inactive).

As for `CC(C)C1C(=O)N(Cc2cn(CCC3OCCO3)nn2)CCS(=O)(=O)N1Cc1ccc(-c2ccccc2C(F)(F)F)cc1` (stereo not drawn), the inhibition is 43.5% (inactive).

Consider `Cn1nc(-c2nc(-c3cccc(F)c3)no2)c2c1CCN(C(=O)Cc1cccs1)C2`, for which the inhibition was 20.1% (inactive).

Consider `Cc1cccc(NC(=O)N2CCc3c(c(-c4nc(C5CC5)no4)nn3C)C2)c1`, for which the inhibition is 34.8% (inactive).

On to `CC(C)C1N=C2c3ccccc3N=C(SCC(=O)c3ccc(O)c(O)c3)N2C1=O` (stereo not drawn), for which the inhibition is 20% (inactive).

With `COc1cc(OC)c(NC(=O)N2CC3CCCN3c3ccccc32)cc1Cl` (stereo not drawn), the inhibition was 38.8% (inactive).

Regarding `CSc1ccc(N2CC(c3nnc(NC(=O)Cc4ccccc4C)o3)CC2=O)cc1` (stereo not drawn), the inhibition was 68.1% (active).

Consider `COc1ccccc1C1(CCNCc2ccc3c(c2)OCO3)CCOC(C)(C)C1` (stereo not drawn), for which the inhibition is 3.46% (inactive).

`CC(C)(C)C(=O)N1CCCC2(C1)Nc1ccccc1NC2=NCc1ccccc1` (stereo not drawn): the inhibition is 100% (active).

On to `Cc1ccc(C(=O)N2CCc3sc(C(=O)NCCC(C)C)cc3C2)cc1`, for which the inhibition is -0.52% (inactive).

Regarding `CCc1ccc(OCC(O)CN2CCN(c3ccc(F)cc3)CC2)cc1` (stereo not drawn), the inhibition is 15.9% (inactive).

With `CN(C)C(=O)c1cc2c(s1)CCC(C(=O)Nc1ccc(F)cc1F)C2` (stereo not drawn), the inhibition is 3.95% (inactive).

Take `O=C(CCC(=O)N1CC2CCCN2c2ccccc21)NCCCN1CCCC1` (stereo not drawn): the inhibition was 71.5% (active).

For the compound `CCN1/C(=C2\N=C(c3ccccc3)OC2=O)C=Cc2ccccc21`, the inhibition was 39% (inactive).

For `COc1ccc(OC)c(C2C3=C(CC(C)(C)CC3=O)Nc3ccccc3N2C(C)=O)c1` (stereo not drawn), the inhibition is 8.9% (inactive).

As to `N=C1S/C(=C\c2ccc(-c3ccccc3[N+](=O)[O-])o2)C(=O)N1c1ccc2c(c1)OCO2`, the inhibition was 26% (inactive).

As for `CCC(CC)C(=O)N1CCc2c(c(-c3nnc(-c4ccccc4Cl)o3)nn2C)C1`, the inhibition is 6.42% (inactive).

On to `CN(C)c1ncccc1NC(=O)c1cccc(C#N)c1`, for which the inhibition was 0% (inactive).

As to `O=C(NCc1ccc(F)cc1)c1ccc2c(c1)NC(=O)C(N1CCCCC1)S2` (stereo not drawn), the inhibition was -10% (inactive).

Consider `CN(C)Cc1c(O)ccc2c1OC(=Cc1cccs1)C2=O`, for which the inhibition is 1.1% (inactive).

Consider `COCOCCn1cc(CN2CCS(=O)(=O)N(Cc3ccc(-c4cccc(N(C)C)c4)cc3)C(CC(C)C)C2=O)nn1` (stereo not drawn), for which the inhibition was 65.8% (active).

Take `O=C(Nc1ccc(N2CCN(C3CCCC3)C2=O)nc1)c1cc(F)cc(F)c1`: the inhibition was -7.5% (inactive).

On to `CN(C)C(CNC(=O)Nc1ccc(Cl)cc1)c1ccco1` (stereo not drawn), for which the inhibition was -16% (inactive).

For `CC1=C(C(=O)Nc2ccc(Cl)cc2)C(c2ccc(Cl)cc2Cl)n2ncnc2N1` (stereo not drawn), the inhibition is 59% (active).

Regarding `O=[N+]([O-])c1ccc(N2CCN(CC3CC4C=CC3C4)CC2)cc1` (stereo not drawn), the inhibition is 19.4% (inactive).

Turning to `COc1ccc(C(=O)N2CCN(c3ccc(Cl)cc3[N+](=O)[O-])CC2)cc1Br`, the inhibition was 14.9% (inactive).

In the case of `N#Cc1ccc(C(=O)N2CCCC2c2nc(-c3cccc(C(F)(F)F)c3)no2)cc1` (stereo not drawn), the inhibition is 2.8% (inactive).

Regarding `O=C(Nc1nc(-c2ccc([N+](=O)[O-])cc2)cs1)c1ccc(Cl)cc1`, the inhibition was 0.3% (inactive).

With `COc1cccc2sc(N(C)CC(=O)Nc3nc(C)cs3)nc12`, the inhibition is -3% (inactive).

Regarding `Cc1ccc(N2C(=O)C3C4c5ccccc5C(CO)(c5ccccc54)C3C2=O)cc1[N+](=O)[O-]` (stereo not drawn), the inhibition was 27% (inactive).

On to `O=C1c2cccc(N3CCCCC3)c2C(=O)c2cccc(Cl)c21`, for which the inhibition is 98% (active).

Take `Cc1cccc(N2CCN(C(=O)CCC3CCCN(C(=O)Nc4ccccc4)C3)CC2)c1C` (stereo not drawn): the inhibition was 47% (inactive).

With `COc1ccc(C=C2Oc3c(ccc4c3CN(Cc3ccc(OC)c(OC)c3)CO4)C2=O)cc1OC`, the inhibition is 44% (inactive).

For the compound `Cc1nn(C)c(C)c1Nc1ccc(N2C(=O)CCCC2=O)cc1[N+](=O)[O-]`, the inhibition was 1% (inactive).

As to `CN(C)c1ccc(Nc2nc(-c3ccc(Cl)cc3)cs2)cc1`, the inhibition was 57.2% (active).

For the compound `COc1cccc(C(=O)NC(c2cccc([N+](=O)[O-])c2)c2cc(Cl)c3cccnc3c2O)c1` (stereo not drawn), the inhibition was 19% (inactive).

Regarding `CCc1ccc(CN2CCC(C(=O)N3CCN(Cc4ccccc4)CC3)CC2)cc1`, the inhibition is 36.4% (inactive).

`CC1(C)CC(=O)C2=C(C1)NC1=C(C(=O)c3ccccc31)C2c1ccc(OCc2ccccc2)cc1` (stereo not drawn): the inhibition was 100% (active).

For `CCn1cc(-c2ccccc2)cc1C(=O)NCc1ccccn1`, the inhibition is 47.4% (inactive).

In the case of `COc1ccccc1N1CCN(C(=O)c2cn3ccc(C)cc3n2)CC1`, the inhibition was 0.9% (inactive).

For `O=[N+]([O-])c1cc(S(=O)(=O)CCCN2CCOCC2)ccc1F`, the inhibition is 97% (active).

Take `Cc1nnc2ccc(S(=O)(=O)N(Cc3ccc(F)cc3)c3ccccc3)cn12`: the inhibition was 54.8% (active).

Consider `CC(=O)Nc1cc2nn(-c3ccc(Cl)cc3)nc2cc1C`, for which the inhibition was 0.6% (inactive) and -5% (inactive).

For the compound `Cc1ccc(COCc2nn(C)c3c2CN(C(=O)Nc2cccc(C)c2)CC3)cc1`, the inhibition is 30.3% (inactive).

In the case of `Cc1cc(C(=O)NCC(c2cn(C)c3ccccc23)N(C)C)no1` (stereo not drawn), the inhibition is 0.7% (inactive).

In the case of `O=C(COc1ccc([N+](=O)[O-])cc1)c1ccc(O)cc1O`, the inhibition was 2.4% (inactive).

On to `CCC(=O)NCc1csc(C2CCN(C(=O)c3cccs3)CC2)n1`, for which the inhibition was 5.45% (inactive).

As to `CC(=O)NCCc1csc(C2CCN(C(=O)C3(c4ccccc4)CC3)CC2)n1`, the inhibition is 0.81% (inactive).

In general, inhibition refers to the drop in the measured response relative to a control, in per cent.
